The target in experiment [1] is Tyrosine-protein kinase SYK (Homo sapiens) (UniProt P43405). Particulars: at 1 µM.
For experiment [2], the target named is T1, Tyrosine-protein kinase Tec (Homo sapiens) (UniProt P42680).
T1 sequence (whole entry): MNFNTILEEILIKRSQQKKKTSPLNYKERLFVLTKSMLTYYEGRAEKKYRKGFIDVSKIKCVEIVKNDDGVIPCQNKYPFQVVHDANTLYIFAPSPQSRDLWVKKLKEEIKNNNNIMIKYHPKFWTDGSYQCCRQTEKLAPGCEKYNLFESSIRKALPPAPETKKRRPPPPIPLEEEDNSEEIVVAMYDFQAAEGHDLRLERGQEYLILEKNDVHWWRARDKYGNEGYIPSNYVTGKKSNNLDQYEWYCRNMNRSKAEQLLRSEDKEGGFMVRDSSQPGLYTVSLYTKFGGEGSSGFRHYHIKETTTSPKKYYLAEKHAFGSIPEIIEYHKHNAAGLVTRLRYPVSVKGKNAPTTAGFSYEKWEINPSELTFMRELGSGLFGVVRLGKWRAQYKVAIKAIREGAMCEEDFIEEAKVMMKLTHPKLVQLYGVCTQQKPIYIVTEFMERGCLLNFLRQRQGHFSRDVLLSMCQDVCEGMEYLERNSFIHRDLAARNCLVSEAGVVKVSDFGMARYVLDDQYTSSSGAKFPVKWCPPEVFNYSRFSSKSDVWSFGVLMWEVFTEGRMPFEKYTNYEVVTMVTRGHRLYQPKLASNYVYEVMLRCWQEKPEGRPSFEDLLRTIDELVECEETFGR
Particulars: at 0.1 µM.

The target of experiment [3] is T1, Tyrosine-protein kinase Tec (Homo sapiens). Particulars: at 1 µM.
Experiment [4] deals with Angiopoietin-1 receptor (Homo sapiens) (UniProt Q02763). Particulars: at 0.1 µM.
Angiopoietin-1 receptor (Homo sapiens), sequence (Q02763 whole entry): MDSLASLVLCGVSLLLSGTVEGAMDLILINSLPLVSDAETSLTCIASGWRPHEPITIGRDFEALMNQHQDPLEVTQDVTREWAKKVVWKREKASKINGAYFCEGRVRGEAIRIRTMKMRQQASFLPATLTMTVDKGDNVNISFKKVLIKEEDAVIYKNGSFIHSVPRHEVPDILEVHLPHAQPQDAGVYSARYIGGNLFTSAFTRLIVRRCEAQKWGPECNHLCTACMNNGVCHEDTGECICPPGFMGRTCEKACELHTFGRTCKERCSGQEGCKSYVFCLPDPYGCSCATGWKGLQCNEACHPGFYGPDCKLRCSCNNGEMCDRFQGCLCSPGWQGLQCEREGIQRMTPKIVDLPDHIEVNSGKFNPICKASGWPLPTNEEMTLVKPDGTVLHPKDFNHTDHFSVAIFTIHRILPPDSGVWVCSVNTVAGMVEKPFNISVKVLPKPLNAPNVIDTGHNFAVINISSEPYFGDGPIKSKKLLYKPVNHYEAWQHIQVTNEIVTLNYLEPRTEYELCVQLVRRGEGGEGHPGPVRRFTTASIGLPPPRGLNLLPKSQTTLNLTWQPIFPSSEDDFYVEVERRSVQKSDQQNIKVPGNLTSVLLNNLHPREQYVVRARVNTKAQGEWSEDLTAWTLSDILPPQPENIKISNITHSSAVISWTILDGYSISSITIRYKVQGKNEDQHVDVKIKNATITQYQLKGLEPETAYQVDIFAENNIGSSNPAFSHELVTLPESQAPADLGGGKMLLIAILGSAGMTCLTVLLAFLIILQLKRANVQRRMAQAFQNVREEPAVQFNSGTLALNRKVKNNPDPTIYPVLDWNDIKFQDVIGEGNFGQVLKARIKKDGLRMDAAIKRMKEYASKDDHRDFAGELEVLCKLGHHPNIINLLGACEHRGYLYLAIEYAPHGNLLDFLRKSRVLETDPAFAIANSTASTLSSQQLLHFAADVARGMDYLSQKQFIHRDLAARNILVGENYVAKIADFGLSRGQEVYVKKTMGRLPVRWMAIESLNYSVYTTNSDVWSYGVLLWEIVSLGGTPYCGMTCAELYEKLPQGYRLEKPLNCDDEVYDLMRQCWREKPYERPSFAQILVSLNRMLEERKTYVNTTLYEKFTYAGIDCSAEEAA
Experiment [5] shares this target. Particulars: at 1 µM.
In experiment [6] the target is T2, Non-receptor tyrosine-protein kinase TNK1 (Homo sapiens) (UniProt Q13470).
T2 sequence (whole entry): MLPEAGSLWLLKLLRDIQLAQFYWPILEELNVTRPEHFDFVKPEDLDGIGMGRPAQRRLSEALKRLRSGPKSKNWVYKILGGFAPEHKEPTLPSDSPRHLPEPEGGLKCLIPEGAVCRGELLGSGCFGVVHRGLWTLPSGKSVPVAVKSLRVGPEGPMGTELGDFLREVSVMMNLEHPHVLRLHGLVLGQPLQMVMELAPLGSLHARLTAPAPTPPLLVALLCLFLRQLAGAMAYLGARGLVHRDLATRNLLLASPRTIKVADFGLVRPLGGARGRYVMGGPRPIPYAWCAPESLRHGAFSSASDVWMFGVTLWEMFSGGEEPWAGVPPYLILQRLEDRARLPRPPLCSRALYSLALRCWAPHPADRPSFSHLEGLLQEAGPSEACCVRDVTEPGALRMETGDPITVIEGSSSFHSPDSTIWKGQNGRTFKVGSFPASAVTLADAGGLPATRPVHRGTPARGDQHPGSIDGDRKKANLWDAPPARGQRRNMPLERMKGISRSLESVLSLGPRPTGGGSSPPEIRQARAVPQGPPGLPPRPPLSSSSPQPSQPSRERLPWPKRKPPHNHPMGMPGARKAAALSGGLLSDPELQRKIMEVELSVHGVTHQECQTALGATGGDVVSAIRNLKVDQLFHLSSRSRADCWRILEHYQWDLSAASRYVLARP
Particulars: at 0.1 µM.

Experiment [7] concerns the target T2, Non-receptor tyrosine-protein kinase TNK1 (Homo sapiens). Particulars: at 1 µM.
Experiment [8] concerns the target Activated CDC42 kinase 1 (Homo sapiens) (UniProt Q07912). Particulars: at 0.1 µM.
For experiment [9] the target is unchanged. Particulars: at 1 µM.
In experiment [10] the target is High affinity nerve growth factor receptor (Homo sapiens) (UniProt P04629). Particulars: at 0.1 µM.
High affinity nerve growth factor receptor (Homo sapiens), sequence (P04629 33-796 limits assumed): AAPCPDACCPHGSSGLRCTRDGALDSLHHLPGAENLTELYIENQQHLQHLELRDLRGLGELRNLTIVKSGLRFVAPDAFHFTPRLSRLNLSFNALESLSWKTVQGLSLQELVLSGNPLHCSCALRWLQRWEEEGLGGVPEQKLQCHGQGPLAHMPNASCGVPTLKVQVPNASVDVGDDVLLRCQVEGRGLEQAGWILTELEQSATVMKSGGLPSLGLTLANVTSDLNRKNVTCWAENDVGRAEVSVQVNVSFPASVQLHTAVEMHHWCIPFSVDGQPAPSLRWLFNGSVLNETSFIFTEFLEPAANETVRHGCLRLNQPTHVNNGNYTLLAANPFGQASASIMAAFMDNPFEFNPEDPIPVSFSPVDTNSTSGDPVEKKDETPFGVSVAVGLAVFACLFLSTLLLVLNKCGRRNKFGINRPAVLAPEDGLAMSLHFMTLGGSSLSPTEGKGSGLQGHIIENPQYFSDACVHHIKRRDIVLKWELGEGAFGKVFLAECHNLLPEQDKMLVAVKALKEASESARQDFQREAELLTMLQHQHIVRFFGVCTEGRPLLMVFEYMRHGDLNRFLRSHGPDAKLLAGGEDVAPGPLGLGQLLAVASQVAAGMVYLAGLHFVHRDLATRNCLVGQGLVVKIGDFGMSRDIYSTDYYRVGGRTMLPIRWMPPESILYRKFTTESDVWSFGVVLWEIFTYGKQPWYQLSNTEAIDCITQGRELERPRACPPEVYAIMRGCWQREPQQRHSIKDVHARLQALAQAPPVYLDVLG
Experiment [11] shares this target. Particulars: at 1 µM.
For experiment [12], the target named is BDNF/NT-3 growth factors receptor (Homo sapiens) (UniProt Q16620). Particulars: at 0.1 µM.
BDNF/NT-3 growth factors receptor (Homo sapiens), sequence (Q16620 32-822 limits assumed): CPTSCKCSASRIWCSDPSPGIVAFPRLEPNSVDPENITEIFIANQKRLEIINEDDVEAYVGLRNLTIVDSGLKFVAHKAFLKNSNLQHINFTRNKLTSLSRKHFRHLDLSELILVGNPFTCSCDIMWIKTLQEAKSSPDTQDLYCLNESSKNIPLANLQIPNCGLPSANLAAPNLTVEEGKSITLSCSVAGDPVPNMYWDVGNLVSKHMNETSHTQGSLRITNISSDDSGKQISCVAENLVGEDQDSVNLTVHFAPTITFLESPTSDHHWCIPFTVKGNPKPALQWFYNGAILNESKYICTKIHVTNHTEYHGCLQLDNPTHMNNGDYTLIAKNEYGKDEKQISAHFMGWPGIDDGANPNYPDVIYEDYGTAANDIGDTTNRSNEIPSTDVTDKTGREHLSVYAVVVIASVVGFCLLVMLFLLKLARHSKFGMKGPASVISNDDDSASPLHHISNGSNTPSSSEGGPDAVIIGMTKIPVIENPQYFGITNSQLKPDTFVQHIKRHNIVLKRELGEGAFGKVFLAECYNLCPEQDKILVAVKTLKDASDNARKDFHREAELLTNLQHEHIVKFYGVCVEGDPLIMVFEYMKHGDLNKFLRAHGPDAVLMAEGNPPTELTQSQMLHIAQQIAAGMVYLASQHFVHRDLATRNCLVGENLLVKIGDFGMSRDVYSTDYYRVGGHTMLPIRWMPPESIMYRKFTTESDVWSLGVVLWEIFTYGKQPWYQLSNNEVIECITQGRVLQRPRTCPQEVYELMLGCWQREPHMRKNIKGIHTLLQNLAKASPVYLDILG
The target is the same in experiment [13]. Particulars: at 1 µM.
The target of experiment [14] is NT-3 growth factor receptor (Homo sapiens) (UniProt Q16288). Particulars: at 0.1 µM.
NT-3 growth factor receptor (Homo sapiens), sequence (Q16288 32-839 limits assumed): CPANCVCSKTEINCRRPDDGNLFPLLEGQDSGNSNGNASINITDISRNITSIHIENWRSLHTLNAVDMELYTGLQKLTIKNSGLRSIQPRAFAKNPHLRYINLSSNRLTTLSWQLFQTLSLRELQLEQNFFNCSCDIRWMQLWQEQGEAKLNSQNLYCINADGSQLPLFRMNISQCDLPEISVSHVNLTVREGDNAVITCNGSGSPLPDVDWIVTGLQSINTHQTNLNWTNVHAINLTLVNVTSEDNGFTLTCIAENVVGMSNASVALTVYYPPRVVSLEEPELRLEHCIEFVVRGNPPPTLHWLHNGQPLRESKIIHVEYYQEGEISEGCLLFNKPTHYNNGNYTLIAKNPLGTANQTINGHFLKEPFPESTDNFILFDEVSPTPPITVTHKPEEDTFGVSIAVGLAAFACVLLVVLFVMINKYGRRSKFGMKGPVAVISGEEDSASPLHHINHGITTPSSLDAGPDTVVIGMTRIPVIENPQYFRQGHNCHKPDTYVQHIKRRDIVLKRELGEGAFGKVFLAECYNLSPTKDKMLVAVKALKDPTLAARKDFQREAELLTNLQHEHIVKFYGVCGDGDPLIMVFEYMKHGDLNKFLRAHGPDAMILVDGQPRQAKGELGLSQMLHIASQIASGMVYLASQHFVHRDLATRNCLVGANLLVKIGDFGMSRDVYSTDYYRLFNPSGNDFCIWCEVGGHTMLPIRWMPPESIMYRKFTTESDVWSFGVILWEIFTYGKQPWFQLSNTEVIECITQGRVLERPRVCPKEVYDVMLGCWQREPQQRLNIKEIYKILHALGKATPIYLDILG
Experiment [15] shares this target. Particulars: at 1 µM.
The target in experiment [16] is T3, Tyrosine-protein kinase TXK (Homo sapiens) (UniProt P42681).
T3 sequence (whole entry): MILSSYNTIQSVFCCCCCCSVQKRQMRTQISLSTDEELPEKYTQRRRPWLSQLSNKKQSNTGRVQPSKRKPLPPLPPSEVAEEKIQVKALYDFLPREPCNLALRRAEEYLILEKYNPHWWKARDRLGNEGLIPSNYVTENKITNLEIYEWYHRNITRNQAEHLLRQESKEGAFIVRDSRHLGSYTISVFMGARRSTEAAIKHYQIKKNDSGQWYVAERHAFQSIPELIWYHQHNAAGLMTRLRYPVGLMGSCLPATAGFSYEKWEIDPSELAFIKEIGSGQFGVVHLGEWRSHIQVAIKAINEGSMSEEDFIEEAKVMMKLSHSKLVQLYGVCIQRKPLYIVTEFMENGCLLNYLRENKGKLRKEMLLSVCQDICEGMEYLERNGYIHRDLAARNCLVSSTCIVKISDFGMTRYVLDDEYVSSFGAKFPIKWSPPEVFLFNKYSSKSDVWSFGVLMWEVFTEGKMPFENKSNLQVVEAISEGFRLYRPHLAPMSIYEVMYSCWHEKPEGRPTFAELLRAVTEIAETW
Particulars: at 0.1 µM.

Experiment [17] has as its target T3, Tyrosine-protein kinase TXK (Homo sapiens). Particulars: at 1 µM.
For experiment [18], the target named is Non-receptor tyrosine-protein kinase TYK2 (Homo sapiens) (UniProt P29597). Particulars: at 0.1 µM.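 Also: each value is a mean of the inhibition readings.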
Non-receptor tyrosine-protein kinase TYK2 (Homo sapiens), sequence (P29597 whole entry): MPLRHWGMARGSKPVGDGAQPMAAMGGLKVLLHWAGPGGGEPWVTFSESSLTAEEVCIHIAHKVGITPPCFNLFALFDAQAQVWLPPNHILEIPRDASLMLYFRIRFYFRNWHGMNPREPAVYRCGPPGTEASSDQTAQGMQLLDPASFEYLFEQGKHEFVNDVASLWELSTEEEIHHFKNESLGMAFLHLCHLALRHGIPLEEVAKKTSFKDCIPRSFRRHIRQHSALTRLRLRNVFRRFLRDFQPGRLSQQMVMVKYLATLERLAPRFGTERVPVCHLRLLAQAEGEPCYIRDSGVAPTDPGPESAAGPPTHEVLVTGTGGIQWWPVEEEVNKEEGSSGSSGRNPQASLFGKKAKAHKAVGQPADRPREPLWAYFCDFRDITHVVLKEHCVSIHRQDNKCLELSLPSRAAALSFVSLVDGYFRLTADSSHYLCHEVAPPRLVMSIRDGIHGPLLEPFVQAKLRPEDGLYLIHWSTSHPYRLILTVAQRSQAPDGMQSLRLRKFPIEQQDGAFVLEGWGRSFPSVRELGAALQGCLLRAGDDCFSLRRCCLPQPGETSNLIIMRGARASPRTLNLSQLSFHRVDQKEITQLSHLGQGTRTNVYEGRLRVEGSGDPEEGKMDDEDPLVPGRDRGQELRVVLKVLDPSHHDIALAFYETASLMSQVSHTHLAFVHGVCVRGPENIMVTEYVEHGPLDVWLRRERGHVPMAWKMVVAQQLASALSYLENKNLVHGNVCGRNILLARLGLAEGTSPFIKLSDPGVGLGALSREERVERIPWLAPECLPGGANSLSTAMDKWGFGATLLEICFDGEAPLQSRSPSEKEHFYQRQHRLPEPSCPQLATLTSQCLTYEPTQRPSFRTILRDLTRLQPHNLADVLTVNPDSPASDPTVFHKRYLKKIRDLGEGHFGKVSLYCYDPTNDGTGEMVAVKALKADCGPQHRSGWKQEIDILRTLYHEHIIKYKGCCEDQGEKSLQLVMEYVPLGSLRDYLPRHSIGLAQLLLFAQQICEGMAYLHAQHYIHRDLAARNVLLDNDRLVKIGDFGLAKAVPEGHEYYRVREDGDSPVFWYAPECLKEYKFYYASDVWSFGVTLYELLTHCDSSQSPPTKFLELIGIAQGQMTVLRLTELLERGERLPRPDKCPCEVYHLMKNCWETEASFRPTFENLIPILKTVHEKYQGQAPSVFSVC
Experiment [19] has as its target T4, Dual specificity protein kinase TTK (Homo sapiens) (UniProt P33981).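 Also: reported figures are mean TTK inhibition at 1 µM.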
T4 sequence (whole entry): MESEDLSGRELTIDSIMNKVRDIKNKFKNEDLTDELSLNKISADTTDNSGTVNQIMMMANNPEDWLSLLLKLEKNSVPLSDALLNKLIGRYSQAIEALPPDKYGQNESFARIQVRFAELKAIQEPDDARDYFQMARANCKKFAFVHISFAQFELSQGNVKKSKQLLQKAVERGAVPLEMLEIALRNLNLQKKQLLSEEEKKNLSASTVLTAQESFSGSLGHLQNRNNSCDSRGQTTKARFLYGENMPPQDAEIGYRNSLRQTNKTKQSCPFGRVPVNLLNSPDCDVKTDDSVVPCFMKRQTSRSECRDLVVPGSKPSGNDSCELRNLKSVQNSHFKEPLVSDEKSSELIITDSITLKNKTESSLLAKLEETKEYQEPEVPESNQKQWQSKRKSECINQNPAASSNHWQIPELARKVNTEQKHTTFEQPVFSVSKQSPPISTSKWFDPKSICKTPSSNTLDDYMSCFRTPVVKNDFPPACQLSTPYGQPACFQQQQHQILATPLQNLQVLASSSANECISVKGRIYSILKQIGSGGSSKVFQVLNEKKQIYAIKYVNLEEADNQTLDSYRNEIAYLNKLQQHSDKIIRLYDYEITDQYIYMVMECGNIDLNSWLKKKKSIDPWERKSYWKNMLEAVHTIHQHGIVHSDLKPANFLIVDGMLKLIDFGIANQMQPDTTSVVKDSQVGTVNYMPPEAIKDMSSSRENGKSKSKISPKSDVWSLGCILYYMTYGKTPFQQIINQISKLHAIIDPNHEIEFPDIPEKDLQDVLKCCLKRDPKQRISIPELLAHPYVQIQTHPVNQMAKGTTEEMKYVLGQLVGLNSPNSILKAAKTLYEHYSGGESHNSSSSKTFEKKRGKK
Particulars: at 1 µM.

For experiment [20], the target named is T5, Aurora kinase A (Homo sapiens) (UniProt O14965).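 Also: each reported value is a mean percent inhibition of Aurora-A.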
T5 sequence (whole entry): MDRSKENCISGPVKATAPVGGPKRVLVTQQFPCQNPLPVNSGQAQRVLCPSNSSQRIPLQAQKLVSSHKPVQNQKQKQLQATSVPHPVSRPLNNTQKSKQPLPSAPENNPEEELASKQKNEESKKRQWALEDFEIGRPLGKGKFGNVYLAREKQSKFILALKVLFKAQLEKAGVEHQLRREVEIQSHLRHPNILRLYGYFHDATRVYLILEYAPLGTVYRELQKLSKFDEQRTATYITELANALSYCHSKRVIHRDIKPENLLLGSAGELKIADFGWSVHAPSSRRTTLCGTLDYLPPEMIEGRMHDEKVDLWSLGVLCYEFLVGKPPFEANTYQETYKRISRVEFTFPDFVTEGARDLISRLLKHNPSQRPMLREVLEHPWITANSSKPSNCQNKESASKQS
Particulars: at 0.1 µM.

By inhibition is commonly meant the drop in the measured response relative to a control, in per cent. Consider `Cc1cc(-c2ccccn2)cc(C)c1/C=C/c1cncc(-c2nn[nH]n2)c1`, for which the inhibition was -0.42% in experiment [1]; 4.67% in experiment [2]; 12.4% in experiment [3]; 2.01% in experiment [4]; 8.32% in experiment [5]; 9.02% in experiment [6]. Further, the inhibition came out at 50.8% in experiment [7]; 0.32% in experiment [8]; 2.33% in experiment [9]; 2.23% in experiment [10]; 10% in experiment [11]; 3.94% in [12]. In addition, the inhibition in experiment [13] is 4.13%; in experiment [14] it was 1.49%; in experiment [15] it was 2.54%; in experiment [16], 2.93%; in experiment [17] it was 4.47%; in [18], -2.23%. Besides, the figures for the inhibition in experiment [19] and in experiment [20] were 9.95% and 1.9%, respectively.
As for `C[C@@H](Oc1cc(-n2cnc3ccc(OCC4CCN(C)CC4)cc32)sc1C(N)=O)c1ccccc1C(F)(F)F`, the inhibition was 0.25% in experiment [1]; -1.52% in [2]; -0.1% in experiment [3]; 5.78% in experiment [4]; 32.4% in experiment [5]; 3.21% in [6]. Moreover, the inhibition in experiment [7] is 30.3%; in experiment [8], 5.42%; in experiment [9], 46.1%; in experiment [10] it was -0.37%; in experiment [11], 0.72%; in [12], -0.51%. Besides, the inhibition was 1.01% in [13]; -0.61% in [14]; 0.64% in experiment [15]; -1.27% in experiment [16]; 1.35% in experiment [17]; 2.67% in [18]. Moreover, the inhibition in [19] is 1.44%; in [20], -0.53%.
Consider `CN(C)C(=O)O[C@H]1CN[C@H](C#Cc2cc3ncnc(Nc4ccc(OCc5cccc(F)c5)c(Cl)c4)c3s2)C1`, for which the inhibition in experiment [1] was -0.76%; in [2], 3.98%; in [3], 6.52%; in experiment [4], 2.98%; in [5], 5.32%; in experiment [6] it was 1.02%. Moreover, the inhibition came out at 12% in [7]; 1.42% in experiment [8]; 1.79% in experiment [9]; 2.9% in [10]; 0.1% in experiment [11]; 1.92% in experiment [12]. The inhibition in experiment [13] was 2.03%; in experiment [14], 1.38%; in experiment [15], 2.78%; in experiment [16] it was 2.86%; in experiment [17] it was 4.84%; in experiment [18] it was -7.95%. Moreover, the values for the inhibition in [19] and in [20] were 6.07% and 1.25%, respectively.

The values are drawn from ChEMBL document CHEMBL1961873, “Compounds: GSK PKIS; Assays: Nanosyn kinase panel” (2012).
